Compound activity (PubChem BioAssay)
PPC-1+TRAIL kill: compounds killing PPC-1 cancer cells with TRAIL present, primary screen, TRAIL potentiator project, ATPLite luminescence, uHTS; PPC-1 cells + TRAIL, ATPLite viability luminescence; cell killing (% activity), % at 4 µM or 5 µM; 0.41% of 220,000 active;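 active = cell killing above 50% in the first pass at 4 µM, then a duplicate retest at 5 µM averaging 50% or more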;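 also: plate controls were cells with TRAIL plus DMSO for no effect and medium-only wells lacking cells for full effect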
Platelet DG rel: inhibitors of platelet dense granule secretion, primary screen, cell-based, MLPCN, human platelets; human platelet-rich plasma, SFLLRN dense granule ATP release, luminescence; inhibition, %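 (compounds screened at 7.5 µM in platelet-rich plasma)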; 0.22% of 300,000 active; AID 1663, 2009;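 active = mean replicate score, as percent of positive control, at or above 50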
TROY signal inh: inhibitors of TROY-driven NF-kB signaling, primary screen, Q293 LMP1-TROYcd cells, NF-kB luciferase, uHTS | Q293 LMP1-TROYcd NF-kB luciferase reporter, 4 h | inhibition, % at 10 µM | 0.98% of 360,000 active | AID 1347056, 2019;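 active = compounds whose plate-normalised and pattern-corrected inhibition of the luciferase reporter signal at the single screening dose is 50% or more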
C8 TRAIL sens: viability loss with TRAIL in NB7+C8 cells, primary screen, TRAIL sensitizer project, cell-based, ATPlite luminescence. 1% of 360,000 active. inhibition (viability loss, TRAIL sensitization), % at 10 µM;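 active = compounds causing at least 50% loss of cell viability in the single-dose screen, relative to plate controls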
TWEAK Fn14 block: inhibitors of TWEAK-Fn14 signaling, primary screen, luciferase reporter cells, uHTS | TWEAK-stimulated Fn14 reporter cells, luciferase luminescence, 8 h | inhibition, % at 10 µM | 2% of 360,000 active; in the data active = inhibition above about 50%
HSP90 refold inh: HSP90 inhibitors, primary screen, cell lysate, luminescence; inhibition, % at 5.6 µM; 0.91% of 290,000 active; Rabbit reticulocyte lysate, luciferase refolding luminescence, 3 h; Heat shock protein HSP 90 (rabbit reticulocyte lysate; luciferase refolding); AID 1789, 2009;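 active = inhibition above the screen-wide mean plus 3 SD, computed separately per campaign, cut at about 16% in these data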;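 also: 0% = DMSO wells and 100% = 60 µM geldanamycin wells; inhibitors lower the luminescence because luciferase stays unfolded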
Numbers without * were called inactive; . = no result shown. Compounds with a hit are over-represented: about 3.5% of the library has one in this group of screens.

SMILES	PPC-1+TRAIL kill	Platelet DG rel	TROY signal inh	C8 TRAIL sens	TWEAK Fn14 block	HSP90 refold inh
O=C(CCNC(=O)c1ccccc1Cl)NCCc1ccc(C(F)(F)F)cc1	.	5	14	0	72*	-2
N#Cc1ccc(NC(=O)Nc2ccc(Cl)cc2)cc1	0	3	26	58*	63*	2
Cc1nnc(SCC(=O)N2CCC(c3noc4ccc(F)cc34)CC2)s1	5	6	40	-5	68*	-4
CCN1CCc2c(sc(NC(=O)c3ccc(S(=O)(=O)N(C)c4ccccc4)cc3)c2C(=O)NC)C1	.	3	18	55*	16	1
CN1C(=O)C(Cl)(Cl)C(=O)c2ccccc21	0	2	12	-1	51*	-2
Cc1ccc(Nc2nc(CSc3nnnn3-c3ccccc3)cs2)cc1	-5	4	38	1	58*	0
COC(=O)CNC(=O)CN1C(=O)N(c2ccccc2)C(N(O)C(=O)Nc2ccccc2)C1(C)C (stereo not given)	14	12	-9	-10	81*	-1
CC(=O)N1CCN(c2ccc(NC(=O)c3ccc([N+](=O)[O-])cc3Cl)cc2)CC1	.	17	-22	9	-17	1
Cc1ccc2cc(C)c3nnc(SCC(=O)NCc4ccco4)n3c2c1	4	-5	-13	8	52*	1
CCOC(=O)C1CCN(C(=O)c2sc3ncn(CC(=O)N4CCCCC4)c(=O)c3c2C)CC1	.	.	-3	-2	-16	.
CSCCC(NC(=O)c1ccc(Cl)cc1Cl)C(=O)N1CCCCCCC1 (stereo not given)	.	.	8	-10	23	.
N#Cc1cc(-c2ccccc2)[nH]c1-c1nccc2ccccc12	-11	0	25	16	56*	3
COc1cccc(-c2ccc3ncnc(N(C)Cc4ccco4)c3c2)c1	.	.	-23	4	37	.
CC(C)Cn1c(=O)c2ccccc2n2c(CCC(=O)NC3CCN(Cc4ccccc4)CC3)nnc12	.	-9	-31	-18	1	4
CCc1nnc(NC(=O)c2ccc(S(=O)(=O)N(CCOC)CCOC)cc2)o1	22	.	4	-5	-12	-2
N#C/C(=N\Nc1ccc(S(=O)(=O)N2CCCCC2)cc1)C(N)=S	19	-16	38	-5	50*	2
CC1(C)N=C(N)N=C(N)N1c1ccc(OCC(=O)Nc2ccccc2)c(Cl)c1	.	.	10	81*	19	.
O=C(NCCc1c[nH]c2ccccc12)OCCCCOC(=O)NCCc1c[nH]c2ccccc12	.	-1	71*	21	74*	.
Cc1ccc(C(=O)Nc2nc3ccccc3s2)s1	46	1	10	49	69*	16
COc1ccc(NC(=O)CSc2nnc(-c3cccs3)n2-c2ccccc2)cc1	-6	-6	-27	20	54*	0
Fc1ccc(-c2nnc(-c3ccc(Cl)cc3)o2)cc1	-16	1	-56	36	-4	-2
COC(=O)CCn1nnc(-c2cccs2)n1	13	6	-11	-8	-3	-2
Cc1ccc(NC(=S)c2ccncc2)c(C)c1	.	0	19	-3	44	3
CCCSc1nnc(Sc2nnnn2-c2ccccc2)s1	12	4	4	3	82*	0
O=C(COc1ccc(S(=O)(=O)N2CCCCC2)cc1Cl)N1CCOCC1	.	-3	-2	9	-8	-4
SMILES	PPC-1+TRAIL kill	Platelet DG rel	TROY signal inh	C8 TRAIL sens	TWEAK Fn14 block	HSP90 refold inh
C/C(=N\Nc1ncnc2sc(C)c(C)c12)c1ccccn1	.	-12	23	8	73*	13
O=C(NCc1cccnc1)c1ccc(-c2cc3ccccc3oc2=O)cc1	18	-4	-21	25	0	3
COc1ccc(C(C(=O)NC2CCCCC2)N(C(=O)CCl)c2ccc(Cl)cc2)cc1 (stereo not given)	62*	0	9	96*	54*	2
O=C(Nc1nc2ccc(F)cc2s1)C1CC(=O)N(c2ccc3c(c2)OCCO3)C1 (stereo not given)	.	.	-12	3	55*	.
COc1cccc(CC(=O)OC(C)C(=O)Nc2ncc(Cl)cc2Cl)c1 (stereo not given)	.	-14	3	-1	12	.
CCc1ccc(-c2nc(CN3CCC(C(=O)N4CCN(c5ccccc5)CC4)CC3)c(C)o2)cc1	28	1	27	25	94*	13
CCN(CC)S(=O)(=O)c1cccc(C(=O)Nc2cc(C)nn2-c2ccccc2)c1	33	-19	-3	-9	-7	-2
O=C(N/N=C/c1ccco1)c1cc2ccccc2o1	.	-2	2	2	-10	-2
O=C(Nc1ccc2c(c1)CCC2)C1CCN(c2c3c(nc4ncnn24)CCC3)CC1	4	-7	35	43	35	2
O=C1NC(=S)N/C1=C/c1cccc([N+](=O)[O-])c1	10	1	-8	-1	-5	0
O=Cc1ccc(N2CCN(S(=O)(=O)c3ccc4c(c3)CC(=O)N4)CC2)cc1	.	.	1	-27	-29	.
COc1cccc(N2CCN(S(=O)(=O)c3ccc4ccccc4c3)CC2)c1	.	.	4	2	-3	.
O=C(N/N=C/C(Cl)=C\c1ccccc1)c1cccs1	5	10	-58	26	-47	-3
Cc1cc(NCCCn2ccnc2)n2nc(C)c(-c3ccccc3)c2n1	24	7	-34	27	-20	3
CC(=O)/C(=C/c1ccccc1)C(=O)Nc1ccccc1C	10	9	6	19	80*	-2
CCCNC(=O)COC(=O)c1ccccc1C(=O)c1ccc(Cl)c([N+](=O)[O-])c1	7	-3	67*	-9	99*	2
O=C(NCc1cccnc1)c1ccc(-c2ccc(Cl)cc2)o1	-14	9	-12	6	-12	-3
COc1ccc(NC(=S)NCCN2CCC(C)CC2)cc1Cl	14	3	4	-5	-6	0
COc1ccc(C(=O)Nc2ccc(S(=O)(=O)N3CCc4ccccc43)cc2)cc1	.	-4	22	24	80*	13
C/C(=N\Nc1nc2c(s1)CCCC2)c1ccccc1	12	0	30	11	-8	16*
O=C(/C=C/c1ccc([N+](=O)[O-])cc1)c1ccccc(=O)c1O	.	.	-29	39	72*	.
O=c1c(-c2ccco2)[n+]([O-])c2ccccc2n1OCc1ccccc1[N+](=O)[O-]	-2	-1	-14	-8	8	-5
CCc1ccc(C2C(C(=O)O)c3ccccc3C(=O)N2C)cc1 (stereo not given)	16	0	-3	0	12	4
c1ccc2[nH]c(-c3cnco3)cc2c1	.	1	52*	5	64*	7
